This is an account of results in PubChem BioAssay (Tox21).

Values joined by “and” are separate entries in the source; they are usually repeats but may differ in a detail not shown here. Equal values may be shown once. Results filed as inconclusive are left out. Where a call stands in place of a potency, no number is given. Active and inactive are the calls of the source. Calls come from the whole dose curve; as a rule, active = well fitted inhibition curve with a large enough effect in the repeat runs; inconclusive = weak or mixed curves, or effect the other way; inactive = no such curve, though single readings can be large or run the other way.
Potency is the fitted concentration of half-maximal effect.

Nuclear receptor subfamily 1 group I member 3 (Homo sapiens), sequence (Q14994 whole entry, looked up): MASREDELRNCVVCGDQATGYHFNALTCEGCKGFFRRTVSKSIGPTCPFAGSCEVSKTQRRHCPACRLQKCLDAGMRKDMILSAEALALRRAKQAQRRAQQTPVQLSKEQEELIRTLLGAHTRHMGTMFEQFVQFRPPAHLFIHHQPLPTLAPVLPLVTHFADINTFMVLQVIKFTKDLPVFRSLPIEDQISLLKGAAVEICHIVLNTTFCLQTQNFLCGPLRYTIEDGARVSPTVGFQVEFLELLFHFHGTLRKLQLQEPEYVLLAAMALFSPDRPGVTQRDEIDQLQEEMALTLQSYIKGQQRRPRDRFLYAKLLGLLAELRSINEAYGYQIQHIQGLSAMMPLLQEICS

In this test the target is Nuclear receptor subfamily 1 group I member 3 (Homo sapiens) (UniProt Q14994). Briefly: qHTS assay to identify small molecule antagonists of the constitutive androstane receptor (CAR) signaling pathway (AID 1224838).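 Note: HepG2 cells stably expressing hCAR with CYP2B6 luciferase reporter stimulated by CITCO; nearly all actives have a fitted effect of over 40% in size.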 Particulars: HepG2-CYP2B6-hCAR luciferase, CITCO-stimulated, 24 h; series mostly up to 92.4 µM. An excerpt:
U.S. Tox21 Program National Center for Advancing Translational Sciences [NCATS] NIH Chemical Genomics Center [NCGC] U.S. Environmental Protection Agency [EPA] National Institutes of Environmental Health Sciences [NIEHS] National Toxicology Program [NTP] U.S. Food and Drug Administration [FDA] Tox21 Assay Overview: The constitutive androstane receptor (CAR) is a nuclear receptor which regulates multiple drug metabolizing enzymes (DMEs) and transporters. Activating CAR will generally increase the transcription and subsequent translation of CYP2B6 and CYP3A4. These two DMEs represent about 50% of the drug metabolizing potential in the body. When CAR is deactivated, the metabolizing potential in the body will decrease, subsequently increasing the toxicity in the body or lowering the therapeutic potential of a pro-drug. Recently, there have also been studies performed indicating CARs role in energy metabolism and cancer therapy. Therefore, inhibiting CARs activity could have a potential effect on diabetes and cancer. Identifying environmental toxins and compounds which modulate CAR, through the use of the Tox21 10K compound collection, will be an important step in determining the toxicity and potential therapeutic effects these factors will have on the human body.
Tox21 Assay Protocol Summary: A double-stable (hCAR and CYP2B6-2.2kb) transfected cell line, derived from human hepatoma (HepG2) cells, was utilized for the duration of the quantitative high-throughput screens. The HepG2-CYP2B6-hCAR cells suspended in DMEM culture medium supplemented with 10% FBS, 5 ug/mL blasticidin, 0.5 mg/mL geneticin, 100 U/mL penicillin and 100 ug/mL streptomycin were dispensed at 2500 cells/4 uL/well in 1536-well white solid bottom plates using a Multidrop Combi. After the assay plates were incubated at 37 C/5% CO2 for 4 hrs, 23 nL of compounds at 15 concentrations (from 5-48 columns) or positive control (from 1 to 4 columns) were transferred to the assay plates using a Pintool station. One uL of CITCO, was added using a Flying Reagent Dispenser to generate a final concentration of 50 nM CITCO inside each well. After a 24 hr incubation period at 37 C/5% CO2, four uL of ONE-Glo reagent was added into the assay plates using a Flying Reagent Dispenser. After a 30 min incubation period at room temperature, the luminescence intensity in the assay plates was measured using a ViewLux plate reader.
As for `CCOP(=O)(Sc1ccccc1)Sc1ccccc1`, the Potency entry is “inactive”.
In the case of `CN1C(=O)[C@@H](NC(=O)c2cc3ccccc3[nH]2)N=C(c2ccccc2)c2ccccc21`, the Potency result is “inactive”.
Regarding `c1ccc(N=NNc2ccccc2)cc1`, the Potency result is “inactive”.
In the case of `CN(C)c1ccc(N)cc1`, the Potency result is “inactive”.
In the case of `C=Cc1cccc(CCl)c1`, the Potency entry was “inactive”.
`COP(=O)(OC)Oc1ccc([N+](=O)[O-])cc1`: the Potency result was “inactive”.
For `C=CCOC(=O)c1ccccc1N`, the Potency result is “inactive”.
For the molecule `COc1cnc(OC)n2nc(NS(=O)(=O)c3c(OCC(F)F)cccc3C(F)(F)F)nc12`, the Potency result is “inactive”.
Under `CCCCCCCc1ccc(O)cc1` stands “inactive”; under `CCN1CCC2(CC1)COc1cc3c(cc12)N(C(=O)c1ccc(-c2ccc(-c4nnc(C)o4)cc2C)cc1)CC3`, 44.8 µM (active).
On to `Nc1nc(N)nc(Cl)n1`, for which the Potency entry was “inactive”.
As for `CN(C)C(=S)SSC(=S)N(C)C`, the Potency was 191 nM (active) and 386 nM (active) and 473 nM (active).
With `BrCC(Br)(Br)Br`, the Potency result was “inactive”.
Next, `CCC1(CC)C(=O)N=C(O)NC1=O`: “inactive”.
Turning to `O=S1OCC2C(CO1)C1(Cl)C(Cl)=C(Cl)C2(Cl)C1(Cl)Cl` (stereo not given), the Potency result was “inactive”.
As to `O=Cc1ccccc1`, the Potency result is “inactive”.
Under `O=C(Cl)c1ccccc1F` stands “inactive”; under `O=C(NC(=O)c1ccccc1Cl)Nc1ccc(OC(F)(F)F)cc1`, “inactive”; under `Cc1cccc(Cc2cnc[nH]2)c1C`, “inactive”.
Next, `CCOP(=O)(OCC)Oc1nc(Cl)c(Cl)cc1Cl`: “inactive”; `C=C(C)C(=O)[O][Sn]([CH2]CCC)([CH2]CCC)[CH2]CCC`: 0.273 µM (active).
With `CC(C)c1c(CN(C)C(C)Cc2ccccc2)n(C)n(-c2ccccc2)c1=O` (stereo not given), the Potency entry is “inactive”.
Next, `COC(=O)c1cc(Oc2ccc(Cl)cc2Cl)ccc1[N+](=O)[O-]`: “inactive”; `Clc1cc(Cl)c(-c2cc(Cl)c(Cl)cc2Cl)cc1Cl`: “inactive”; `O=[N+]([O-])c1cccc2cccc([N+](=O)[O-])c12`: “inactive”.
In the case of `CC1(C)C(C=C(Cl)Cl)C1C(=O)OC(C#N)c1ccc(F)c(Oc2ccccc2)c1` (stereo not given), the Potency result was “inactive”.
Under `COc1ccc2c3c1O[C@H]1[C@H](O)CC[C@H]4[C@@H](C2)N(C)CC[C@@]341` stands “inactive”.
As for `CCCCC(CC)COC(=O)OOC(C)(C)C` (stereo not given), the Potency entry is “inactive”.
For the molecule `COc1nc(C)nc(NC(=O)NS(=O)(=O)c2ccccc2Cl)n1`, the Potency result was “inactive”.
Next, `CC(C)Br`: “inactive”.
For the molecule `Clc1ccc(C(Cl)(Cl)Cl)cc1Cl`, the Potency result was “inactive”.
As for `Oc1ccc([C@H]2CNCc3c2ccc(O)c3O)cc1O`, the Potency result was “inactive”.
Under `C=CCBr` stands “inactive”; under `CC(C)N(C(=O)SC/C(Cl)=C/Cl)C(C)C`, “inactive”.
`CC1CN1` (stereo not given): the Potency entry is “inactive”.
Regarding `CSC1=N[C@@](C)(c2ccccc2)C(=O)N1Nc1ccccc1`, the Potency entry is “inactive”.
With `Oc1ccc(Cl)c(Cl)c1`, the Potency entry was “inactive”.
Next, `CC(=O)[O][Sn]([c]1ccccc1)([c]1ccccc1)[c]1ccccc1`: 0.0545 µM (active); `Cc1ccc([N+](=O)[O-])[c]2c1[O][Hg]2`: 9.44 µM (active); `CCOP(=S)(OCC)Oc1cc(C)nc(N(CC)CC)n1`: “inactive”.
